Hit rate of the full screen: of about 360,000 compounds, about 1,300 (0.36%) were called active. What follows is part of a selection rich in actives, with near analogues and random picks from the rest. A number with no mark means an inactive call.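 Rule for the calls: active = corrected activity change at or below -50% at 5 µM; inactive = the rest.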
Assay: cytotoxicity in KKLEB CF airway cells, primary screen, cytotoxicity control for CF NF-kB inhibitor project, cell-based, uHTS, fluorescence assay plates (AID 602141)
Conditions: KKLEB CF airway cells viability, ATPlite luminescence, overnight; at 5 µM; active compounds read low; cells stimulated with P. aeruginosa culture filtrate
`CCOC(=O)c1c(C)[nH]c(C)c1C(=O)CSc1nc(N)cc(N)n1` showed an activity change (cytotoxicity) of 13.1%.
For `O=C(Nc1ccncc1)c1c(F)cccc1F`, the activity change (cytotoxicity) was -51.3% (active).
In the case of `CN(CC(=O)NCCc1ccccn1)S(=O)(=O)c1ccc(Cl)cc1`, the activity change (cytotoxicity) is reported as 10.8%.
With `c1csc(CN2CCN(Cc3cccs3)C2c2cccs2)c1` the activity change (cytotoxicity) was 0%.
`O=C(/C(=N\O)n1cncn1)c1ccc(Br)cc1Br` gave an activity change (cytotoxicity) of -5.9%.
Work on `COc1ccc(C2SCCN2S(=O)(=O)c2ccccc2)cc1OC` (stereo not given) yielded an activity change (cytotoxicity) of -14.9%.
In the case of `Clc1ccc(-c2cc(-c3ccccn3)on2)c(Cl)c1`, the activity change (cytotoxicity) is reported as -62.1% (active).
For `O=C(Nc1ccccc1Cl)/C(Cl)=C(\Cl)S(=O)c1ccccc1` (stereo not given), the activity change (cytotoxicity) was -100% (active).
For `COc1cc(NS(=O)(=O)c2ccc(NC(=S)NC(=O)c3ccc(Br)cc3)cc2)ncn1`, the activity change (cytotoxicity) was 1%.
For `O=C(CCl)N(Cc1cccc([N+](=O)[O-])c1)c1cccc(Cl)c1`, the activity change (cytotoxicity) was -96.2% (active).
For `CCCCn1c(N)c(N(CC(C)C)C(=O)CN(C)S(=O)(=O)c2ccc(F)cc2)c(=O)[nH]c1=O`, the activity change (cytotoxicity) was 1.7%.
Molecule `O=c1c2ccccc2ncn1CCCCOc1ccccc1F` has an activity change (cytotoxicity) of 5.1%.
With `CCN(CC)CCn1c(/N=C/c2cc(Br)ccc2O)nc2ccccc21` the activity change (cytotoxicity) was 2.8%.
With `CCOc1ccc(C(=O)NC(C(=O)NCc2ccccn2)C(C)C)cc1` (stereo not given) the activity change (cytotoxicity) was -1.5%.
For `CN1c2ccc(C=O)c3c(C=O)ccc(c23)N(C)C1(C)C`, the activity change (cytotoxicity) was -67.5% (active).
Work on `COc1cccc(OC)c1C(=O)Nc1ccc(Cc2ccncc2)cc1` yielded an activity change (cytotoxicity) of -3.9%.
Molecule `Cc1cccc(C)c1NC1=NC(=S)N(c2ccc(N(C)C)cc2)C1(C)C` has an activity change (cytotoxicity) of -3.7%.
With `O=C(Nc1cc(S(=O)(=O)N2CCCCC2)ccc1Cl)C1COc2ccccc2O1` (stereo not given) the activity change (cytotoxicity) was -14%.
`Cc1ccc(C(NC(=O)C2CCN(CCOc3ccc(Cl)cc3Cl)CC2)c2ccccn2)cc1` (stereo not given) showed an activity change (cytotoxicity) of -0.6%.
Work on `CCCCC(=O)Nc1c2c(nn1-c1ccc([N+](=O)[O-])cc1)CS(=O)(=O)C2` yielded an activity change (cytotoxicity) of -15.2%.
For `Cc1ccc(-c2cn3cc(C)ccc3n2)cc1`, the activity change (cytotoxicity) was -61.7% (active).
With `O=C(NCC1CCCO1)c1ccccc1-c1nc(-c2ccccc2Cl)no1` (stereo not given) the activity change (cytotoxicity) was -12.9%.
With `Cn1ccnc1-c1nnn(-c2ccc(F)cc2)n1` the activity change (cytotoxicity) was -12.5%.
In the case of `CCOc1ccc(NC(=O)CSc2nc3ccccc3c(=O)n2Cc2cccs2)cc1`, the activity change (cytotoxicity) is reported as -54.6% (active).
With `Cc1ccc(S(=O)(=O)N2CCCCC2)cc1NC(=O)CCNC(=O)c1ccccc1Cl` the activity change (cytotoxicity) was 1.6%.
In the case of `O=C1/C(=C\c2ccc([N+](=O)[O-])cc2)CS(=O)(=O)C/C1=C/c1ccc([N+](=O)[O-])cc1`, the activity change (cytotoxicity) is reported as -101% (active).
`Cc1ccc(CNC(=O)COc2ccc(S(=O)(=O)NC(C)C)cc2)cc1` showed an activity change (cytotoxicity) of -0.1%.
With `CN(C)c1ccc(C(=S)N2CCN(C(=S)Nc3ccc(Cl)cc3)CC2)cc1` the activity change (cytotoxicity) was 5.1%.
In the case of `CCc1nc2ccc(C(=O)N3CCC(O)(Cc4ccccc4)CC3)cn2c1N(C)C(=O)Cc1ccccc1`, the activity change (cytotoxicity) is reported as -15.5%.
Work on `Nc1c(-c2cccc(Cl)c2)cnn1-c1cccc([N+](=O)[O-])c1` yielded an activity change (cytotoxicity) of 4.3%.
With `CC(=O)c1ccc(-c2cnc3c(NC=O)cc(-c4cccc(NS(C)(=O)=O)c4)cn23)cc1` the activity change (cytotoxicity) was -51.7% (active).
For `CC(C)CCn1c(=O)c2c(nc3n2CCCN3Cc2ccccc2)n(C)c1=O`, the activity change (cytotoxicity) was -20.8%.
Work on `O=C(COC(=O)c1cccc(Br)c1)Nc1cccc2c1C(=O)c1ccccc1C2=O` yielded an activity change (cytotoxicity) of -17.2%.
For `O=C(NCC1CCCO1)c1cc2c([nH]c3ccccc32)c(-c2ccc(F)cc2)n1` (stereo not given), the activity change (cytotoxicity) was -5.3%.
With `O=C(NCc1ccncc1)c1ccc(NS(=O)(=O)c2cccc([N+](=O)[O-])c2)cc1` the activity change (cytotoxicity) was -3%.
Molecule `COc1ccc(NS(=O)(=O)c2ccc(N3CCOCC3)c(NC(=O)/C=C/C(=O)O)c2)cc1` has an activity change (cytotoxicity) of 17.8%.
`CCCN(CCC)C(=S)Nc1cc(C(=O)OC)ccc1C(=O)OC` gave an activity change (cytotoxicity) of -5.9%.
`COC(=O)c1ccc(CNC(=O)C2CCC(=O)N(Cc3ccccn3)C2)cc1` (stereo not given) showed an activity change (cytotoxicity) of -4.5%.
In the case of `Cc1ccc(CS(=O)(=O)c2ncc(Cl)c(C(=O)Nc3nnc(C)s3)n2)cc1`, the activity change (cytotoxicity) is reported as -93.7% (active).
For `S=C(NN=Cc1ccccn1)Nc1ccccn1`, the activity change (cytotoxicity) was -63.5% (active).
For `O=C(Nc1cccc2ccccc12)c1[nH]c(-c2ccccc2)c2c1C(=O)N(C1CC1)C2=O`, the activity change (cytotoxicity) was -52.9% (active).
With `C/C(=N\NC(=O)c1cc2c(s1)CCC(C)C2)c1cccnc1` (stereo not given) the activity change (cytotoxicity) was 8.5%.
With `c1ccc(CSc2ncnc3c2sc2nc(N4CCOCC4)c4c(c23)CCCC4)cc1` the activity change (cytotoxicity) was -51% (active).
Work on `Cc1ccc(CC(=O)Nc2ccc(OC(F)F)c(Cl)c2)cc1C` yielded an activity change (cytotoxicity) of 5.1%.
With `C[C@H]1CN([C@@H](C)CO)C(=O)CCCn2cc(nn2)CO[C@@H]1CN(C)S(=O)(=O)c1cccc(C#N)c1` the activity change (cytotoxicity) was 4.9%.
With `N#CC(=C1SC=CS1)c1nc(-c2ccccc2)cs1` the activity change (cytotoxicity) was 9.6%.
With `Cc1ccc(C)c(NC(CC(=O)c2ccccc2)C(=O)OCC(=O)c2cccs2)c1` (stereo not given) the activity change (cytotoxicity) was 5.7%.
Work on `CCOC(=O)C1CCCN(C(=O)C2CCN(c3nnc(-n4cccc4)s3)CC2)C1` (stereo not given) yielded an activity change (cytotoxicity) of -8.3%.
With `CCOc1ccccc1NS(=O)(=O)c1cc2c3c(c1)C(C)C(=O)N3CCC2` (stereo not given) the activity change (cytotoxicity) was 7.2%.
With `COc1ccc(-c2cc(C(F)(F)F)nc(S(C)(=O)=O)n2)cc1OC` the activity change (cytotoxicity) was -78.4% (active).
`Cc1ccc2c(c1)N(CC(=O)N1CCC(O)CC1)C(=O)CO2` showed an activity change (cytotoxicity) of 7.7%.
With `CCOC(=O)c1c(C)[nH]c2c1-c1ccccc1C(=O)C2=O` the activity change (cytotoxicity) was -91.6% (active).
Molecule `COc1ccccc1NC(=O)C1CCN(C(=O)c2ccc(C(C)(C)C)cc2)CC1` has an activity change (cytotoxicity) of 3.1%.
`O=C1CCCN1C(=O)COc1ccc([N+](=O)[O-])cc1` showed an activity change (cytotoxicity) of -6.8%.
`COc1c(C=O)c(CCN(C)C(=O)c2ccc(F)cc2)cc2c1OCO2` gave an activity change (cytotoxicity) of -9%.
With `O=C(CC(O)(C(F)(F)F)C(F)(F)F)Nc1ccc(Cl)c(Cl)c1` the activity change (cytotoxicity) was -59% (active).
For `COc1ccc(C)cc1NC(=O)CCCN1C(=O)NC(C)(C)C1=O`, the activity change (cytotoxicity) was 9.3%.
Molecule `CC(=O)NCCn1c(SCC(=O)Nc2ccc(C)cc2)nc2ccccc2c1=O` has an activity change (cytotoxicity) of 4.4%.
For `Cc1csc(NC(=O)CSc2nc(=O)cc(N)n2-c2ccc(F)cc2)n1`, the activity change (cytotoxicity) was -0.9%.
For `O=C(C=CC(=O)Nc1ccc(F)cc1F)Nc1ccc(F)cc1F`, the activity change (cytotoxicity) was -11%.
Work on `COCCN(C(=S)Nc1ccccc1OC)C1CCN(C(C)C)CC1` yielded an activity change (cytotoxicity) of -3.5%.
`COc1ccc(CN(C(=O)c2cccs2)c2nccs2)cc1OC` showed an activity change (cytotoxicity) of 5.6%.
Molecule `CCN(CC)c1nc(-c2ccccc2)cc(C(F)(F)F)c1C#N` has an activity change (cytotoxicity) of 9.1%.
In the case of `CN(C(=O)Nc1ccc(Cl)cc1)n1cnc2ccccc2c1=O`, the activity change (cytotoxicity) is reported as 6.1%.
In the case of `Cc1ccc2c(c1)N(C(=O)CCC(=O)N1CCc3ccccc3C1)CCO2`, the activity change (cytotoxicity) is reported as -2.8%.
`COc1ccccc1NC(=O)CSc1nnc(CNC(=O)c2ccccc2F)o1` gave an activity change (cytotoxicity) of -0.3%.
For `O=C(Nc1ccc(Br)cc1)c1cc(S(=O)(=O)Nc2ccccn2)ccc1Cl`, the activity change (cytotoxicity) was -6.3%.
`O=C(COC(=O)/C(=C/c1cccs1)c1cccs1)NCc1ccccc1Cl` gave an activity change (cytotoxicity) of 4.5%.
`Cc1ccc(/C=N/NC(=O)Cn2ccc(C(F)(F)F)n2)o1` gave an activity change (cytotoxicity) of 10.5%.
`CCNC(=O)C1(C)CCCN(C(=O)c2ccc3ccccc3n2)C1` (stereo not given) gave an activity change (cytotoxicity) of -5.1%.
`O=C(CSc1nnc(N2CCOCC2)n1-c1cccc(F)c1)N1CCN(c2ccccn2)CC1` gave an activity change (cytotoxicity) of -2.4%.
For `O=C(O)CC12CC3CC(C1)CC(n1ncc(NCc4ccc(F)cc4)c(Cl)c1=O)(C3)C2`, the activity change (cytotoxicity) was -4.6%.
With `COC(=O)C1CCCCN1C(=O)c1ccc(OC2CCN(C(C)=O)CC2)c(OC)c1` (stereo not given) the activity change (cytotoxicity) was 2.5%.
With `O=C(/C(=C/c1cccc(Cl)c1)c1nc2ccccc2[nH]1)c1ccccc1` the activity change (cytotoxicity) was -62.2% (active).
With `COc1ccc(S(=O)(=O)n2cnc3ccccc32)c(C)c1` the activity change (cytotoxicity) was 0.5%.
`CSc1ccc(CNC(=O)c2ccc(NC(=O)C3=CSCCO3)cc2)cc1` gave an activity change (cytotoxicity) of -31.3%.
In the case of `COc1ccc(CNc2c(CO)cnc3c2cnn3C)cc1`, the activity change (cytotoxicity) is reported as -62.1% (active).
In the case of `O=C(CCN1C(=O)[C@@H]2Cc3ccccc3CN2C1=O)NCc1ccccc1`, the activity change (cytotoxicity) is reported as -2.4%.
`O=C(NCc1cccnc1)c1nc(-c2cccs2)no1` gave an activity change (cytotoxicity) of -11.3%.
For `Cn1c(CCNS(=O)(=O)c2ccc(F)cc2)nnc1SCc1cccnc1`, the activity change (cytotoxicity) was -4.1%.

— PubChem BioAssay AID602141 (Sanford-Burnham Center for Chemical Genomics, 2011)
